Assay results taken from PMC4336329 (PLoS ONE, 2015).
Out of some 310,000 compounds screened, about 14,000 (4.5%) showed an effect of 50% or more. Effects have a minus sign here. The sample holds strong results, similar compounds and a random draw of the others, so the mix is not that of the screen.

Biological target: human ether-à-go-go-related gene (hERG) potassium channel (human, UniProt Q12809)
Assay: primary screen, population patch clamp on CHO cells stably expressing hERG; higher = less effect of the substance
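Further: peak tail current of the secondary pulse compared with the same well before compound.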

human ether-à-go-go-related gene (hERG) potassium channel, sequence (Q12809 whole entry, looked up): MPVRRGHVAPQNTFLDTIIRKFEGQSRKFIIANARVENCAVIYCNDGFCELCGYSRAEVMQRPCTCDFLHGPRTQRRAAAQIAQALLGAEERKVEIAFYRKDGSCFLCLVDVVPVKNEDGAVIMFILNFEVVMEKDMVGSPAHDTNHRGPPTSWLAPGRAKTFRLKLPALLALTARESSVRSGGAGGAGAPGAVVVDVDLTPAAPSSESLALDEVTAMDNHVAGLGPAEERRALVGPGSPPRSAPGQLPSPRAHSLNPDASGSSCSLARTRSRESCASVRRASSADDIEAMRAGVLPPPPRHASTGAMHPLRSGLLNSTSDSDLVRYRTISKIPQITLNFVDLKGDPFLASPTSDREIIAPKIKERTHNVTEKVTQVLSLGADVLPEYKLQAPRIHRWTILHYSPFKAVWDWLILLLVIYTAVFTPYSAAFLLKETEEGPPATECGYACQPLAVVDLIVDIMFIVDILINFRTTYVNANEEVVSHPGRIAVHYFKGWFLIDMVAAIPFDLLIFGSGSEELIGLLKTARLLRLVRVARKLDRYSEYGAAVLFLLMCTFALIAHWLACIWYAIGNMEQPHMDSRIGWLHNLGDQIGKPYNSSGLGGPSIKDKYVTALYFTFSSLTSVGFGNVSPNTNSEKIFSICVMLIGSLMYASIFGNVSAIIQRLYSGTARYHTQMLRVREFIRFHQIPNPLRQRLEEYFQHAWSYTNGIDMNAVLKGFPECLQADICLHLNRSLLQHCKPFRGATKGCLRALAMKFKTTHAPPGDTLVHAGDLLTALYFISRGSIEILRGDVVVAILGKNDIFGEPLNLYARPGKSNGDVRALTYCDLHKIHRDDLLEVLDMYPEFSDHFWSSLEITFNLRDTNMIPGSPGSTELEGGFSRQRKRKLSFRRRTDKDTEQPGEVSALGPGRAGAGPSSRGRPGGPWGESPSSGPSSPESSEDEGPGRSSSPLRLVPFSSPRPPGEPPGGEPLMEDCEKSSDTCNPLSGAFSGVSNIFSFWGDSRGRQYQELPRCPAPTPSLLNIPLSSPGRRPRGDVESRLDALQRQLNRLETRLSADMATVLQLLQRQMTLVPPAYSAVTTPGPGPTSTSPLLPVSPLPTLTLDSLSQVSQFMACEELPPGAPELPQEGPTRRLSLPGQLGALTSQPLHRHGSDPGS

Compound	hERG current change (%, negative = inhibition) at 10uM [%]
O=C(Cn1c(SCC(=O)N2CCCc3ccccc32)nc2ccccc21)N1CCCC1	-13.2
CCn1cnc2cc(NCc3ccc(Br)cc3)ccc21	-61.3
CCN(CC)CCNCC(=O)Nc1ccc(Cl)cc1C(=O)c1ccccc1.O=C(O)C(=O)O	-75.2
CC(C)(C#N)NC(=O)c1ccco1	4.37
O=C(Nc1ccc(OC(F)F)cc1)Nc1cccc(C(F)(F)F)c1	6.56
CCOC(=O)CC1ON(C)C(=O)N1c1ccc([N+](=O)[O-])cc1 (stereo not drawn)	-6.46
CCCC(c1nnnn1Cc1ccco1)N1CCN(c2ccccc2)CC1.Cl (stereo not drawn)	-19.6
CN(C)CCCN(C(=O)c1ccc(S(=O)(=O)N2CCCCCC2)cc1)c1nc2cc3c(cc2s1)OCCO3.Cl	-59.7
Cc1cc(N)n2ncc(-c3cccc(Br)c3)c2n1	-2.75
COc1cccc(CNC(=O)C2=Cc3cccc(OC)c3OC2)c1	4.36
O=C(CN1CCN(C(=O)CNC(=O)c2ccc3c(c2)OCO3)CC1)Nc1ccccc1Cl	-49.3
COc1ccc(Cc2noc(CN3CCCN(Cc4ccc(F)cc4)CC3)n2)cc1OC	-60.8
CCOC(=O)C1CCCN(C(=O)c2cc(-c3ccc(C)cc3)nc3ccccc23)C1 (stereo not drawn)	-37.6
CCOC(=O)c1ccc(NC(=O)N2CCN(Cc3ccccc3)CC2)cc1	-11.1
CCCCN(C)C(=O)C1CCN(Cc2ccc(OCc3ccccc3)cc2)CC1.O=C(O)C(=O)O	-73.4
Cc1nc(-c2ccccc2)sc1C1(C)CC(c2ccc(C#N)cc2)=NO1 (stereo not drawn)	-3.07
Cn1c(SCC(=O)Nc2ccc(Cl)cc2F)nnc1-c1ccco1	-59.4
CCOc1ccc(NS(=O)(=O)c2ccc(Cl)c(C(=O)N(C)Cc3cccnc3)c2)cc1	-25.9
COc1ccc(CN2CCN(c3cccc(C)c3C)CC2)cc1OC	-72
CCc1ccccc1NC(=O)CN1CCN(C(=O)CNC(=O)c2ccccc2F)CC1	-13.5
COc1ccc(C2(O)CN(c3ccc(C)cc3)C3=[N+]2CCCC3)cc1.[Br-] (stereo not drawn)	-37.5
COc1ccc(N2CCN(C(=O)CN3CCN(C(c4ccccc4)c4ccccc4)CC3)CC2)cc1.Cl	-46
O=C(CN1CCSCC1)N/N=C/c1ccc(Cl)cc1	-12.5
Cc1[nH]c2c(C(=O)N3CCCC(CCC(=O)NCc4ccccc4F)C3)cccc2c1C (stereo not drawn)	3.39

Compound	hERG current change (%, negative = inhibition) at 10uM [%]
CCOC(=O)c1cnc2ccc(C(=O)OC)cc2c1NCCCN1CCOCC1	-60.5
COc1ccc(-c2cn(CCC(=O)NCc3ccc(C)cc3)c(-c3ccncc3)n2)cc1	-21.3
Cc1cccc(NC(=O)CSc2nnc(C3CC3)n2CC2CCCO2)c1 (stereo not drawn)	-14.9
COc1ccc(OC)c(S(=O)(=O)ON2C(=O)c3ccccc3C2=O)c1	6.82
COc1ccc(N2CCN(CC(O)COc3ccc4c(c3)CCC4)CC2)cc1.Cl (stereo not drawn)	-48.3
[2H]C([2H])(CCOS(N)(=O)=O)c1ccccc1	11.1
CCCCN(C)CCNC(=O)c1ccc2c(c1)NC(=O)C(N1CCCCC1)S2 (stereo not drawn)	2.48
Cc1cc(C)nc(OC(C(=O)O)C(OCC(C)C)(c2ccccc2)c2ccccc2)n1 (stereo not drawn)	17.8
Cc1nnsc1C(=O)NNS(=O)(=O)c1ccccc1	8.81
CCCC[n+]1c2ccccc2cc2ccccc21.[I-]	-32.9
COc1cc(OC)cc(C(=O)OCC(=O)c2cc(C)n(CC3CCCO3)c2C)c1 (stereo not drawn)	-39
Cc1ccc(C(=O)N/C(=C\c2ccco2)C(=O)NCCCn2ccnc2)cc1C	-39.8
Cc1ccc(OCCCCN2CCCCC2)cc1	-12.1
CCc1nc(N2CCC(C)CC2)c2oc3ccccc3c2n1.Cl	5.55
Cn1c(N)c(C(=O)COC(=O)c2ccc([N+](=O)[O-])o2)c(=O)n(C)c1=O	-34.6
CCOC(=O)c1c2n(c3c(NCc4ccccc4)ncnc13)CCCC2	-76.3
COCC(=O)N(C)CC1CCCN(CCc2ccccc2OC)C1 (stereo not drawn)	7.26
Clc1ccccc1Cn1nnc2c(Nc3ccccc3)ncnc21	-0.775
CCOC(=O)c1cccc(NC(=O)c2cc(C)nn2-c2ccccc2)c1	-50.5
O=C(NC1CCN(Cc2ccccc2)CC1)C1CCN(S(=O)(=O)c2cccc3nsnc23)CC1	-23.7
CC(C)NC(=O)c1ccccc1NC(=O)C1CC(=O)N(C(C)C)C1 (stereo not drawn)	42.9
Cc1cc(C)c(C)c(S(=O)(=O)N2CCN(Cc3nc4ccccc4[nH]3)CC2)c1C	0.133
CCOC(=O)C1CN(S(C)(=O)=O)c2cc(CC(=O)OC)ccc2O1 (stereo not drawn)	1.78
Cc1c(N2CCCC2)cc2c(c1NC(=O)c1ccccc1Cl)C(C)(C)CC2(C)C	-25.6

Compound	hERG current change (%, negative = inhibition) at 10uM [%]
Fc1ccccc1N1CC(c2ccccc2)C(c2cccs2)=N1 (stereo not drawn)	9.56
O=C(Cc1cccs1)Nc1nnc(SCC(=O)NC2CCCCC2)s1	7.84
COc1ccc(Cl)cc1NC(=O)CSc1nnc(-c2ccncc2)n1CC1CCCO1 (stereo not drawn)	-28.2
COc1ccccc1S(=O)(=O)Cc1ccc(C(=O)NCc2ccc(C)cc2)o1	-28.4
COc1ccc(OC)c(-n2c(CN3CCC(C(N)=O)CC3)nc3ccccc3c2=O)c1	-0.126
Cc1ccc(CN(C(=O)c2cc(=O)c3cc(C)cc(C)c3o2)C2CCS(=O)(=O)C2)cc1 (stereo not drawn)	-32.1
COc1ccc(CC(=O)N2CCN=C2SCc2cccc([N+](=O)[O-])c2)cc1	-5.33
O=C(Nc1ccc2c(c1)CCC2)c1ccccc1Br	-12.9
CCSc1ncnc2c(C#N)c3n(c12)CCCCC3	-23.8
COCCNS(=O)(=O)c1ccc(SC)cc1	10.2
Oc1cccc(/C=N/Nc2ccc(Cl)nn2)c1O	8.72
Cc1ccc(CN2C(=O)/C(=C\c3ccc(C(=O)NCc4cccnc4)cc3)Oc3ccccc32)cc1	12.9
CCCCn1c(N)c(N(CC(C)C)C(=O)c2ccc(S(=O)(=O)N3CCCCCC3)cc2)c(=O)[nH]c1=O	9.58
Cc1ccc(/C(O)=C2/C(=O)C(=O)N(CCN3CCOCC3)C2c2cccs2)cc1 (stereo not drawn)	8.67
CC(=C1C(=O)c2ccccc2C1=O)N1CCN(c2ccccn2)CC1	-28.3
COc1ccc(C(=O)Nc2ncccc2C)cc1S(=O)(=O)N1CCCc2ccccc21	9.01
Cc1ccc(Nc2c([N+](=O)[O-])cc(C(=O)N3CC(=O)Nc4ccccc43)cc2[N+](=O)[O-])c(C)c1	15.2
O=C(NCc1ccncc1)c1ccc(Cl)c(S(=O)(=O)N2CCOCC2)c1	12.4
CS(=O)(=O)c1ccccc1-c1nnc(NC(=O)COc2ccc(Cl)cc2)o1	-6.82
CC(C)CN1CCN(Cc2ccc(C(F)(F)F)cc2)CC1CCO (stereo not drawn)	-56.6
Cc1ccc(C)c(S(=O)(=O)N2CCN(C(=O)C3CCN(C(=O)c4ccc(F)cc4)CC3)CC2)c1	-30.6
Cc1nc2ccccc2c(N)c1C(=O)/C=C/c1ccccc1	-79.7
Cc1ccccc1CSc1nnc(-c2ccccn2)n1C	-1.96
CCOC(=O)c1c(C)[nH]c(C)c1S(=O)(=O)NC(CC)CN1CCOCC1 (stereo not drawn)	7.32

Compound	hERG current change (%, negative = inhibition) at 10uM [%]
Cc1ccc(OCCCN2CCOCC2)c([N+](=O)[O-])c1.O=C(O)C(=O)O	-12
N=c1c2c3c(sc2ncn1CCCN1CCOCC1)CCCCC3	-51.2
COC(=O)c1[nH]c2c(c1C)C(=O)CC(c1ccc(OC)cc1)C2 (stereo not drawn)	11
CCCCc1cc(=O)oc2c(C)c(OCC(=O)N3C[C@H]4C[C@@H](C3)c3cccc(=O)n3C4)ccc12	-60
COc1ccc(C(C(=O)NC2CCCCC2)N(C(=O)c2snc(C(N)=O)c2N)c2ccc(OC)cc2OC)cc1 (stereo not drawn)	9.37
CN(C)CCOC(=O)c1sc2ccccc2c1Cl.Cl	-29.4
Cc1ccc(OCC(=O)N(C)Cc2ccccc2)c([N+](=O)[O-])n1	3.95
CO/N=C(\Cn1ncc(N2CCCC2)c(Cl)c1=O)c1ccc(Cl)cc1	-64
CCc1sc(C(=O)NCc2ccccc2)cc1C	-9.06
CCOC(=O)CN(C(=O)CSc1nnc(C)n1-c1ccccc1)c1ccccc1	6.79
O=C(N/N=C\c1c(O)ccc2ccccc12)c1ccc(Cn2cccn2)o1	9.2
CC1CCCCC1NC(=O)CSc1nc2ccccc2c(=O)n1Cc1ccco1 (stereo not drawn)	13
CCCCOC(=O)n1c(SCC(=O)N(CC)CC)nc2ccccc21	-34.7
N#CC1=C(N)OC2=C(C(=O)CCC2)C12CCN(C(=O)OCc1ccccc1)CC2	-55.9
Cc1ccccc1S(=O)(=O)Cc1ccc(C(=O)NCCN(CC(C)C)CC(C)C)o1	-43.6
COc1ccccc1-c1nnc(SC)n1C	36.9
COc1ccc(OC)c(CN2CCN(CCCc3ccccc3)C(CCO)C2)c1 (stereo not drawn)	-68.6
Nc1cc(-c2ccccc2)ccc1O	22.5
CN(CC(=O)Nc1ccc(Cl)cc1)C(=O)c1ccc(-n2cncn2)c([N+](=O)[O-])c1	-70.3
CCn1cnc2cc(NCc3ccc(N(C)C)cc3)ccc21	-8.28
CCC(C)[C@H](NC(=O)NC1CCCc2ccccc21)C(=O)O (stereo partly drawn)	20.6
